Measured values reported in PubChem BioAssay AID463173 (ICCB-Longwood Screening Facility, Harvard Medical School, 2010).
Screen size: about 52,000 compounds; about 4,300 (8.3%) were called active. This excerpt belongs to a sample that is enriched for actives. A number with no mark means an inactive call. No stated cut-off is given here; in the data, active means survival mostly below about 52% (no sharp cut-off); inactive means mostly above about 56%.

Tested on: DeltatarO mutant
Assay: growth inhibition of S. aureus wild type versus tarO mutant, primary screen, teichoic acid synthesis inhibitors, RN4220, OD600 (AID 463173)
Settings: OD600, 18 h, active compounds read low, screened at 18.75 µg/mL (by protocol)

Row | SMILES | survival
1 | C=CCn1c(C(C)NC(=O)c2ccccc2Cl)n[nH]c1=S (stereo unspecified) | 76%
2 | CCc1ccc(-c2[nH]c3c(c2-c2sc(C)c(C(=O)OC)c2O)c(=O)[nH]c(=O)n3C)cc1 | 23% (active)
3 | CC1=C(c2ccc(C)c(C)c2)S(=O)(=O)N=C1N1CCC(C(=O)NC(C)Cc2ccco2)CC1 (stereo unspecified) | 83%
4 | O=C(O)CCCNC1C=CS(=O)(=O)C1 (stereo unspecified) | 91%
5 | COC(=O)c1cc(-c2ccc(Cl)cc2)c2c(=O)[nH]c(=O)n(C)c2n1 | 92%
6 | COc1ccc(CNC(=O)c2cc3c(=O)n(C)c4ccccc4c3n2C)cc1 | 89%
7 | Cc1nn(CC(=O)Nc2cc(F)ccc2F)c(=O)c2cccn12 | 94%
8 | CCCSc1nnc2c(n1)OC(CC)N(C(C)=O)c1ccccc1-2 (stereo unspecified) | 62%
9 | CCC(Nc1ccc(-c2nc(-c3ccccn3)no2)cc1[N+](=O)[O-])c1ccccc1 (stereo unspecified) | 41% (active)
10 | CCCNc1ccc(-c2nc(-c3ccco3)no2)cc1[N+](=O)[O-] | 57% (active)
11 | Cc1ccc(CSc2nnc(-c3ccc(O)cc3)o2)cc1 | 84%
12 | COc1cccc(C(=O)Nc2nc(-c3nnn(-c4cccc(Cl)c4C)c3C)ns2)c1 | -5% (active)
13 | Cc1c(Cl)cccc1NC(=O)CCS(=O)(=O)c1cccc2nsnc12 | 78%
14 | CC(=O)Nc1ccc(I)cc1C(=O)O | 95%
15 | Cc1ccc(Nc2c3c(nc4nncn24)CCC3)cc1C | 55%
16 | N#Cc1c(NC(=O)C2CC(=O)NN2Cc2ccccc2)sc2c1CCCC2 (stereo unspecified) | 82%
17 | CCOc1cc(-c2nc(-c3ccc(Br)cc3)no2)cc(OCC)c1OCC | 118%
18 | COc1cc2c(cc1OC)C(c1cccc(Cl)c1)CC(=O)N2 (stereo unspecified) | 63%
19 | CCN(CC)c1ccc(NC(=O)CN2C(=O)c3cccnc3Sc3ccccc32)c(C)c1 | -2% (active)
20 | COc1ccc(-c2nc3cc(C)ccn3c2NC(=O)c2ccc(C)c(C)c2)cc1 | 68%
21 | COc1ccc(CNC(=O)C2CCN(c3nc4ccccc4[nH]3)CC2)cc1OC | 55%

Row | SMILES | survival
22 | CC1CCN(C(=O)CSc2n[nH]c(-c3ccc(F)cc3)n2)CC1 | 92%
23 | Cc1cccc(N2CCN(Cc3nnc(-c4ccccc4C)o3)CC2C)c1 (stereo unspecified) | 33% (active)
24 | CC1(C)Oc2ccc(C(=O)N/N=C/c3cccs3)cc2NC1=O | 58%
25 | CC(Sc1nnc2c(n1)[nH]c1ccccc12)C(=O)NC1CC1 (stereo unspecified) | 60%
26 | COc1ccc(/C=C/C(=O)Nc2ccc(C)cc2)cc1 | 77%
27 | COc1ccc(-c2cc(C(=O)Oc3cccc(C)c3C)c3ccccc3n2)cc1 | 31% (active)
28 | CCOc1ccc(NC(=O)N2CCC(CN3CCc4ccccc4C3)CC2)cc1 | -1% (active)
29 | CC1=C(C(=O)OC2CCCCCC2)C(c2c(Cl)cccc2Cl)CC(=O)N1 (stereo unspecified) | 32% (active)
30 | CCOC(=O)c1ccc(NC(=O)c2c(NCc3cccs3)sc3c2CCCC3)cc1 | 78%
31 | COc1ccc(-c2csc3ncnc(Nc4cccc(F)c4)c23)cc1 | 0% (active)
32 | Cc1ccccc1CS(=O)(=O)c1ncc(Cl)c(C(=O)Nc2nnc(C(C)C)s2)n1 | 30% (active)
33 | CCOC(=O)c1sc(N/C=C(\C#N)c2nc3cc(Cl)ccc3o2)c(C#N)c1C | 81%
34 | CCOC(=O)c1noc2ncn(CC(=O)Nc3cc(Cl)ccc3OC)c(=O)c12 | 92%
35 | COc1ccccc1N1CCN(C(=O)c2cn(C)c3ccc(S(=O)(=O)N4CCOCC4)cc3c2=O)CC1 | 84%
36 | CCc1ccc(NC(=O)Cc2csc(COc3cccc(C)c3)n2)cc1 | 88%
37 | CS(=O)(=O)N(CC(=O)NCc1ccncc1)c1ccccc1 | 85%
38 | COCCc1nn2c(=O)cc(COC(=O)c3ccco3)nc2s1 | 92%
39 | O=C(O)C1C2C=CC(C2)C1C(=O)NCCO (stereo unspecified) | 82%
40 | O=C(NC1CCCCC1)c1ccc2c(c1)N(Cc1cccc(Cl)c1)C(=O)c1ccccc1S2=O (stereo unspecified) | 101%
41 | CC(=O)Nc1nonc1-c1nnc(SCC(=O)Nc2c(C)cccc2C)n1-c1ccccc1 | 56%
42 | CC(C)(C)OC(=O)N1CC2C(C1)C2NC(=O)c1nsc(Cl)c1Cl (stereo unspecified) | 82%

Row | SMILES | survival
43 | CCCNC(=O)CSc1nc2nc(C)c(Cc3ccccc3Cl)c(C)n2n1 | 60%
44 | CC(C)c1ccc(CN(Cc2ccco2)c2cnc(S(C)(=O)=O)nc2C(=O)Nc2ccccc2)cc1 | 44% (active)
45 | CCOC(=O)CNc1c(-c2ccc(OC)cc2)nc2ccc(Cl)cn12 | 58%
46 | Cc1ccc2oc(C(=O)N(Cc3ccc(N(C)C)cc3)CC3CCCO3)c(C)c2c1 (stereo unspecified) | 93%
47 | CCCn1cnc2cc(NCc3ccc(OC)cc3OC)ccc21 | 64%
48 | CCc1ccc(S(=O)(=O)Nc2ccc(-c3ccc(N4CCCCCC4)nn3)cc2)cc1 | 95%
49 | CC(NC(=O)CN1C(=O)COc2ccc(S(=O)(=O)N3CCCCCC3)cc21)c1ccccc1 (stereo unspecified) | 68%
50 | COc1ccc(CNC(=O)c2cc3c(s2)-c2c(C)cccc2OC3)cc1 | 87%
51 | CCn1c(C(=O)NCc2ccc(F)cc2)cc2oc3ccccc3c21 | 89%
52 | COc1ccc(OC)c(NC(=O)CCNS(=O)(=O)c2cccc3nsnc23)c1 | 49%
53 | CCc1ccc2nc(SCC(=O)N3CC(=O)Nc4ccccc43)c(C#N)cc2c1 | 107%
54 | COC(=O)c1cccc(CN2C(=O)SC(Nc3ccc(Cl)cc3)C2=O)c1 (stereo unspecified) | 42%
55 | Fc1ccc(NCc2ccccc2-c2nnc(-c3ccccc3Cl)o2)cc1Cl | 77%
56 | Cc1ccc(-n2c(=O)c3ccc(C(=O)NCc4ccco4)cc3n(CC(=O)Nc3ccc(C)c(F)c3)c2=O)cc1 | 84%
57 | CCOc1ccc(C(=O)Nc2cc(-c3nc4ccccc4s3)ccc2OC)cc1 | 187%
58 | CCOc1ccccc1N(CC)C(=O)c1cc2ccc3cccnc3c2[nH]1 | 102%
59 | Cc1ccc(C(=O)Nc2ccc(C(=O)OCc3cc(=O)n4ccsc4n3)cc2)cc1 | 72%
60 | Cc1ccc(NC(=O)N2CC3CCCN3c3ccccc32)cc1C (stereo unspecified) | -4% (active)
61 | COCCOC(=O)C1=C(C)N=C2SCCC(=O)N2C1c1ccc(OCc2ccccc2)c(OC)c1 (stereo unspecified) | 58%
